Values joined by “and” are separate entries in the source; they are usually repeats but may differ in a detail not shown here. Equal values may be shown once. The panel holds about 83,000 compounds, 20% with a hit somewhere; the sample as a whole holds those more often.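 Percent growth is the endpoint: 0 to 100 indicates growth inhibition (40 means 60% inhibition), 0 means no net growth, and negative values indicate cell death.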 Active and inactive are the calls of the source. The calls were made as follows: active = growth percent below 10; inactive = the rest.
Assays:
Experiment in all cases: NCI-60 one-dose screen, 48 h (100 = growth as untreated, 0 = no growth, -100 = all killed)
Details in all cases: 10 µM unless noted
T-47D breast = tested on: T-47D breast
BT-549 breast = tested on: BT-549 breast
MDA-MB-435 melanoma = tested on: MDA-MB-435 melanoma
SW-620 colon = tested on: SW-620 colon
MCF7 breast = tested on: MCF7 breast
HCT-116 colon = tested on: HCT-116 colon
HCC-2998 colon = tested on: HCC-2998 colon
KM12 colon = tested on: KM12 colon
MDA-MB-468 breast = tested on: MDA-MB-468 breast

Measured: growth

COc1ccc2[nH]c(=O)c(CSc3ccccc3Nc3nccc(-c4ccc5c(c4)OCO5)n3)cc2c1
inactive: T-47D breast 52% | BT-549 breast 67.3% | MDA-MB-435 melanoma 74.5% | SW-620 colon 106% | MCF7 breast 68.2% | HCT-116 colon 70% | HCC-2998 colon 110% | KM12 colon 89.7% | MDA-MB-468 breast 66.5%

CCOC(=O)/C(F)=C/C1CC1C1CCN(C(=O)OC(C)(C)C)CC1 (stereo not drawn)
inactive: T-47D breast 74.6% | BT-549 breast 125% | MDA-MB-435 melanoma 105% | SW-620 colon 101% | MCF7 breast 83.9% | HCT-116 colon 99.1% | HCC-2998 colon 111% | KM12 colon 102% | MDA-MB-468 breast 94.8%

CN1C(=O)/C(=C\C(=O)c2cc3ccccc3oc2=O)c2ccccc21
inactive: T-47D breast 67.4% | BT-549 breast 27.8% | MDA-MB-435 melanoma 85.4% | SW-620 colon 27.1% | MCF7 breast 46.5% | HCT-116 colon 52.6% | HCC-2998 colon 74.2% | KM12 colon 85.1% | MDA-MB-468 breast 28.8%

CC1CCc2c(sc3nc(SCC(=O)c4cccc([N+](=O)[O-])c4)n(-c4ccccc4)c(=O)c23)C1 (stereo not drawn)
inactive: T-47D breast 86.8% | BT-549 breast 94.5% | MDA-MB-435 melanoma 90.8% | SW-620 colon 71.1% | MCF7 breast 86.5% | HCT-116 colon 25% | HCC-2998 colon 105% | KM12 colon 93.5% | MDA-MB-468 breast 83%

COc1ccc(-c2cc(-c3cc(C(C)C)c(O)cc3C)nn2-c2ccc(S(N)(=O)=O)cc2)cc1
active: BT-549 breast -3.73% | MDA-MB-435 melanoma -58.2% | KM12 colon 2.28% | MDA-MB-468 breast -15.9%
inactive: T-47D breast 12.7% | SW-620 colon 28.2% | MCF7 breast 11% | HCT-116 colon 27.4% | HCC-2998 colon 45.9%

O=CNc1cccc(-n2cnc3cc(-c4ccc(O)cc4)ccc32)c1
inactive: T-47D breast 37.5% | BT-549 breast 52.6% | MDA-MB-435 melanoma 24.1% | SW-620 colon 46.3% | MCF7 breast 35% | HCT-116 colon 14.1% | HCC-2998 colon 43.5% | KM12 colon 26.4% | MDA-MB-468 breast 19.5%

COc1ccc(NC2=C(I)C(=O)C(C)=C(C)C2=O)cc1
active: T-47D breast -21.1% | MDA-MB-435 melanoma -72.4% | MCF7 breast -8.31% | HCT-116 colon -3.05% | MDA-MB-468 breast -42.3%
inactive: BT-549 breast 81.4% | SW-620 colon 62.1% | HCC-2998 colon 118% | KM12 colon 19.1%

O=c1ccc(Cn2c(C(F)(F)F)cc3c(Cl)ncnc32)c[nH]1
active: BT-549 breast 4.61%
inactive: T-47D breast 75.7% | MDA-MB-435 melanoma 25.5% | SW-620 colon 32.5% | MCF7 breast 82.4% | HCT-116 colon 19.5% | HCC-2998 colon 40.4% | KM12 colon 105% | MDA-MB-468 breast 37.2%

C#CCCCNCCNc1ccnc2cc(Cl)ccc12
inactive: T-47D breast 71% | BT-549 breast 66.5% | MDA-MB-435 melanoma 59.7% | SW-620 colon 76.8% | MCF7 breast 52% | HCT-116 colon 49.5% | HCC-2998 colon 62% | KM12 colon 91.3% | MDA-MB-468 breast 50.4%

S=C(Nc1ccc(OCc2nc3ccc(Cl)cc3[nH]2)cc1)NC1CCCCC1
inactive: T-47D breast 17.3% | BT-549 breast 13.5%
active: MDA-MB-435 melanoma -10.4% | SW-620 colon -7.01% | MCF7 breast 0.799% | HCT-116 colon -31.6% | HCC-2998 colon -69.5% | KM12 colon -12.5% | MDA-MB-468 breast -30.8%

CN(C(=O)CN1C(=O)/C(=C/c2ccco2)SC1=S)C1CCS(=O)(=O)C1 (stereo not drawn)
inactive: T-47D breast 75.7% | BT-549 breast 91.3% | MDA-MB-435 melanoma 97% | SW-620 colon 99.9% | MCF7 breast 91.1% | HCT-116 colon 96.7% | HCC-2998 colon 104% | KM12 colon 107% | MDA-MB-468 breast 72%

Cn1cc(Nc2ncnc(-c3ccc(N4CCCC4)c(C#N)c3)n2)cn1
inactive: T-47D breast 84.9% | BT-549 breast 76.1% | SW-620 colon 57.6% | MCF7 breast 66.5% | HCT-116 colon 51.2% | HCC-2998 colon 68.6% | KM12 colon 55.2% | MDA-MB-468 breast 16.7%
active: MDA-MB-435 melanoma 8.16%

OC(c1ccccc1)(c1ccccc1)C1CCN(c2ccc3nnc(Cl)n3n2)CC1
active: T-47D breast 9.47% | BT-549 breast 2.56%
inactive: MDA-MB-435 melanoma 42.1% | SW-620 colon 56.6% | MCF7 breast 10.9% | HCT-116 colon 22.6% | HCC-2998 colon 55.2% | KM12 colon 30.9% | MDA-MB-468 breast 30.4%

C=CCn1c(O)c(N=Nc2nc(-c3cc4ccccc4oc3=O)cs2)c2ccccc21
inactive: T-47D breast 88.8% | BT-549 breast 67.3% | MDA-MB-435 melanoma 98.5% | SW-620 colon 101% | MCF7 breast 33.4% | HCT-116 colon 39.3% | HCC-2998 colon 78.4% | KM12 colon 79.4% | MDA-MB-468 breast 70.3%

O=C(Nc1ccc(Cl)c(C(F)(F)F)c1)N1CCN(c2cc(-c3cn(-c4ccccc4)nc3-c3cccc(O)c3)ccn2)CC1
active: T-47D breast -1.78% | BT-549 breast -39.4% | MDA-MB-435 melanoma -65.4% | MCF7 breast -22.2% | HCT-116 colon 4.83% | HCC-2998 colon 6.31% | KM12 colon -8.11% | MDA-MB-468 breast -34.8%
inactive: SW-620 colon 16.6%

C/C(=N\Nc1ccc(S(N)(=O)=O)cc1)c1cnn(-c2cc(=O)[nH]c3ccc(Br)cc23)c1C
active: MDA-MB-435 melanoma 4.39% | MDA-MB-468 breast -10.8%
inactive: T-47D breast 17.5% | BT-549 breast 37.7% | SW-620 colon 75.7% | MCF7 breast 23.1% | HCT-116 colon 58.5% | HCC-2998 colon 73.4% | KM12 colon 53.7%

Cc1ccc(S(=O)(=O)N(CCn2ccnc2[N+](=O)[O-])CCn2ccnc2[N+](=O)[O-])cc1
inactive: T-47D breast 100% | BT-549 breast 119% | MDA-MB-435 melanoma 98.7% | SW-620 colon 100% | MCF7 breast 100% | HCT-116 colon 102% | HCC-2998 colon 114% | KM12 colon 105% | MDA-MB-468 breast 96.4%

O=C1/C(=C/C=C/c2ccco2)SC(=S)N1CC(=S)C1C=CS(=O)(=O)C1 (stereo not drawn)
active: MDA-MB-468 breast -16.5%
inactive: T-47D breast 80.2% | BT-549 breast 88.1% | MDA-MB-435 melanoma 96.7% | SW-620 colon 76.9% | MCF7 breast 27.9% | HCT-116 colon 83.4% | HCC-2998 colon 103% | KM12 colon 89.4%

O=C(N/N=C/c1ccc(Cl)cc1)c1ccc(OCc2nc3ccc(Cl)cc3[nH]2)cc1
inactive: HCT-116 colon 22.7% | HCC-2998 colon 18.2% | KM12 colon 52.9% | MDA-MB-468 breast 52.4%
active: T-47D breast -19.6% | MDA-MB-435 melanoma -15.7% | SW-620 colon -40.3% | MCF7 breast -21.7%

O=C(OCCOCCO)N(c1cccc(Br)c1)c1nc(SCCN2CCOCC2)nc2c1cnn2CC(Cl)c1ccc(Br)cc1 (stereo not drawn)
active: MDA-MB-435 melanoma 9.72% | MCF7 breast 4.77% | KM12 colon -8.97% | MDA-MB-468 breast -2.54%
inactive: T-47D breast 13.6% | SW-620 colon 17.8% | HCT-116 colon 10.8% | HCC-2998 colon 12%

CC(=O)Nc1cccc(-n2c(COc3ccc(I)cc3)nc3ccccc32)c1
inactive: T-47D breast 54.6% and 107% | BT-549 breast 96.9% and 110% | MDA-MB-435 melanoma 97.7% and 108% | SW-620 colon 96.6% and 108% | MCF7 breast 74.7% and 103% | HCT-116 colon 80.4% and 104% | HCC-2998 colon 118% and 119% | KM12 colon 94.7% and 98.5% | MDA-MB-468 breast 78.7% and 111%

N/C(=N\c1nc2ccccc2s1)NC(=O)Nc1ccccc1F
inactive: T-47D breast 31.1% | BT-549 breast 30.2% | SW-620 colon 43% | MCF7 breast 20.1% | HCT-116 colon 10.2% | HCC-2998 colon 45.9% | KM12 colon 22.6%
active: MDA-MB-435 melanoma -18.1% | MDA-MB-468 breast -12.3%

CCN1C(=O)N(CC)C2NNC(Sc3c(C(=O)O)c4ccccc4n(CC(C)C)c3=O)=NC21 (stereo not drawn)
active: MDA-MB-435 melanoma -51% | MCF7 breast 8.53% | HCT-116 colon 9.94% | MDA-MB-468 breast 7.22%
inactive: T-47D breast 72.5% | SW-620 colon 30.5% | HCC-2998 colon 18.7% | KM12 colon 21.4%

CN(C)CCCNC(=S)Nc1ccc(/C=C/c2ccc(Cl)cc2)cc1
active: T-47D breast -48.7% | BT-549 breast -69.2% | MDA-MB-435 melanoma -90.6% | SW-620 colon -41.7% | MCF7 breast -46.2% | HCT-116 colon -11.1% | HCC-2998 colon -84.2% | KM12 colon -36.8% | MDA-MB-468 breast -88.7%

COc1ccc(N=Nc2c(N)nn3c(-c4ccc([N+](=O)[O-])cc4)ccnc23)cc1
inactive: T-47D breast 81.6% | BT-549 breast 94% | MDA-MB-435 melanoma 107% | SW-620 colon 98.4% | MCF7 breast 95.3% | HCT-116 colon 97.9% | HCC-2998 colon 113% | KM12 colon 102% | MDA-MB-468 breast 105%

Fc1cccc(CNc2nc(SCCN3CCOCC3)nc3c2cnn3CC(Cl)c2ccc(Br)cc2)c1 (stereo not drawn)
inactive: MDA-MB-435 melanoma 10.6% | HCT-116 colon 18.4% | HCC-2998 colon 12.2%
active: T-47D breast 1.04% | SW-620 colon -38.2% | MCF7 breast 7.42% | KM12 colon 8.48% | MDA-MB-468 breast 3.38%

COC(=O)c1cc(C(=O)CBr)n2c1ccc1c3ccccc3ccc12
active: MCF7 breast 6.75%
inactive: T-47D breast 57.7% | MDA-MB-435 melanoma 74.9% | SW-620 colon 55.4% | HCT-116 colon 35.6% | HCC-2998 colon 62.5% | KM12 colon 84% | MDA-MB-468 breast 48.8%

— PubChem BioAssay (NCI)
